Hits are enriched below; roughly 2.8% of the tested compounds scored in any of these assays.
MRP1 act: activates MRP-1; H69AR cells + doxorubicin, viability rescue, CellTiter-Glo; 140,000 tested, 0.61% active; viability increase, % at 10 µM;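 active = viability gain under doxorubicin at or above a set limit, the compound median plus 3 SD, cut at about 4.7% in these data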;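 note: MRP-1 overexpressing cells given doxorubicin 25 µM after compound pretreatment; 18-22 h compound pretreatment then 72 h with doxorubicin before readout; 0% = doxorubicin-only wells and 100% = vehicle-treated cells without doxorubicin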
ERa SRC1 pot: ER-alpha (human) coactivator binding potentiation | TR-FRET ERalpha-LBD/SRC-Cy5 coactivator binding, 2 h; 100 = basal binding, no effect | coactivator binding (% of control), % at 25.6 µM | 86,000 tested, 1.3% active | AID 639; in the data active = activity above about 200%;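 note: binding measured in presence of low estradiol as agonist stimulus; 0% = peptide alone without receptor and 100% = receptor with peptide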
ERb coact inh: ER-beta (human) coactivator binding inhibition; Q92731; TR-FRET ER-beta LBD / SRC1-Cy5 peptide binding; receptor agonist-loaded with 1 µM estradiol; inhibition, % at 25.6 µM; 86,000 tested, 1.3% active; AID 633;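 active = compounds whose percent inhibition of the receptor-coactivator binding signal exceeds about 50% in the single-dose screen, limit read from the data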;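 note: 0% = receptor plus peptide wells without compound and 100% = peptide-only wells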
Target sequence (Q92731 whole entry, looked up, the tested form may be a part): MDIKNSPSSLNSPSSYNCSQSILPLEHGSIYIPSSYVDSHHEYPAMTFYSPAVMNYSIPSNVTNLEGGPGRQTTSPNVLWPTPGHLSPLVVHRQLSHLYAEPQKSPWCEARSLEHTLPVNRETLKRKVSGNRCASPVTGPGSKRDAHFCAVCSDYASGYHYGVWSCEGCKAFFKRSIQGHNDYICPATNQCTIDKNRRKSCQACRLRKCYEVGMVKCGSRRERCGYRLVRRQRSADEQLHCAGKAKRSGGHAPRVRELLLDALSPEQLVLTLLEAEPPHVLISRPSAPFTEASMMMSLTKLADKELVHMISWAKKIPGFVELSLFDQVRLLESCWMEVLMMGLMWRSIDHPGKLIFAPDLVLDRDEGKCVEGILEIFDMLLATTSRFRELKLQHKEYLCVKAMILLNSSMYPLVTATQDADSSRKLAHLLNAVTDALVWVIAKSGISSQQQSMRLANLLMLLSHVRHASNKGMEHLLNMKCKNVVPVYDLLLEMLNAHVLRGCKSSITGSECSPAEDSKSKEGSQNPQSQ
Smad3 inh: blocks human Smad3 binding to FoxH1 peptide; 88,000 tested, 0.29% active; AID 630; P84022; inhibition, % at 25 µM; TR-FRET Smad3/Dy647-FoxH1 peptide binding, europium anti-His;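 active = compounds that reduce the energy-transfer binding signal between the protein and its labelled peptide by more than half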;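 note: 0% = Smad3 plus labelled peptide maximal FRET and 100% = peptide-only background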
ERa SRC1 inh: blocks coactivator binding to human estrogen receptor alpha | TR-FRET ER-alpha LBD / SRC-1 peptide, estradiol-bound | inhibition, % at 25.6 µM | 86,000 tested, 1.7% active | AID 629; in the data active = inhibition above about 50%;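 note: 0% = receptor plus peptide control and 100% = peptide only without receptor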
MRP resist rev: compounds reversing MRP-mediated drug resistance. H69AR cells + 2 uM doxorubicin, CellTiter-Glo, 72 h. differential viability (reversal), % at 10 µM. 85,000 tested, 0.04% active;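 active = viability drop by adding the cancer drug above about 55%, with treated viability meeting a 40% cutoff, limit read from the data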;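 note: viability without doxorubicin minus viability with 2 µM doxorubicin for each compound; larger differential means the compound sensitizes cells more to doxorubicin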
* marks the source's active call; other numbers are inactive results; x = no result given; + = active, no number; [ ] = dose if it differs, or a comment.

SMILES | MRP1 act | ERa SRC1 pot | ERb coact inh | Smad3 inh | ERa SRC1 inh | MRP resist rev
Cc1ccccc1NC(=O)CC1SC(=O)N(c2ccccc2)C1=O (stereo not given) | 5.4* | 105.1 | 16.7 | 6.4 | -0.5 | 7.7
Cc1ccc(C)c(Cn2c(=O)n(-c3ccc(CC(=O)NCc4ccco4)cc3)c(=O)c3sccc32)c1 | -3.2 | 127.0 | 54.5* | -71.0 | 79.6*[fluorescence artefact?] | 11.9
Cc1ccc(-n2nnnc2SCC(=O)c2c(N)n(CC(C)C)c(=O)n(C)c2=O)cc1 | -1.9 | 242.1* | -6.4 | 2.6 | -7.6 | -5.5
CCn1c(=O)cc(OCC(=O)N2CCc3ccccc32)c2ccccc21 | -2.3 | 211.6*[fluorescence artefact?] | 14.6 | 8.7 | 2.1 | -2.1
COCCCNC(=O)Cn1cc2c(n1)CCC(C)C2 (stereo not given) | -1.2 | 205.4* | -0.7 | 15.0 | 12.9 | 0.0
Cc1cc(N/N=C/c2ccc(O)cc2O)nc(-c2ccccc2O)n1 | 2.6 | x | x | x | x | x
CCCc1cc2c(=O)c(-c3ccc4c(c3)OCCO4)coc2cc1OC(=O)c1ccco1 | 1.1 | 122.0 | 20.8 | 9.2 | 50.8* | -19.4
N#Cc1cc2c(nc1SCc1ccccc1)CCCC2 | 1.8 | x | x | x | x | x
CCOCCCN1C(=O)C(O)=C(C(C)=O)C1c1cccs1 (stereo not given) | -0.6 | 93.7 | 0.1 | 5.1 | -9.8 | -4.2
CCOC(=O)c1sc(NC(=O)CSc2nc(C)cc(C)c2C#N)c(C#N)c1C | 0.1 | 267.5* | 21.1 | -6.5 | 36.0 | -7.1
CC(C)(C)C(=O)[C@H]([C@@H](c1ccccc1)N1CCOCC1)N1CCOCC1 | x | x | x | -1.3 | x | x
Nc1c(OCC(=O)O)ccc2cc(S(=O)(=O)O)ccc12 | x | x | x | 27.6 | x | x
O=S(=O)(/N=C(/Sc1ccccc1)c1ccccc1)c1ccccc1 | -2.2 | 63.9 | 54.2*[fluorescence artefact?] | 4.9 | 77.0* | -11.4
COC(=O)c1cc(C(=O)Nc2cc(C)ccn2)cc([N+](=O)[O-])c1 | 0.2 | x | x | x | x | x
O=C(Nc1ccc(Nc2ccccc2)cc1)c1ccc(Br)o1 | -3.6 | 82.6 | 7.6 | 1.4 | -1.8 | 19.6
COc1ccc(OCCC(=O)OCC(=O)NCc2ccco2)cc1 | -0.5 | 232.6*[fluorescence artefact?] | 49.6 | 1.7 | 81.2* | 3.0
Cc1ccc(S(=O)(=O)c2nc(S(C)(=O)=O)sc2NCC2CCCO2)cc1 (stereo not given) | -1.4 | 610.5* | 6.6 | 18.2 | -24.3 | 30.2
CCn1c(SCC(=O)c2ccc(O)c(O)c2)nnc1-c1ccccc1OC | 1.2 | 78.3 | 53.9* | 10.4 | 21.6 | -34.8
O=C(Nc1ccc(Nc2ccc3c(c2)C(=O)c2ccccc2C3=O)c2c1C(=O)c1ccccc1C2=O)c1ccccc1 | x | x | x | 23.8 | x | x
COc1ccc(N(CC(=O)NCc2ccco2)S(C)(=O)=O)cc1OC | -0.7 | 106.6 | -0.2 | -11.2 | -4.8 | 3.2
O=C(CSc1nnnn1-c1ccc2c(c1)OCCO2)c1cccc2c1OCCO2 | -0.7 | 375.4*[fluorescence artefact?] | -26.9 | -38.0 | -15.9 | 19.8
NC(=O)c1oc2ccccc2c1NC(=O)c1nc2ccccc2s1 | -3.3 | 492.7* | 25.8 | 6.0 | 22.0 | 6.2
CCOC(=O)C(CCC(=O)O)(CCC(C)C)c1csc(N)n1 (stereo not given) | 0.1 | +[fluorescence artefact?] | -14.7 | -4.9 | -9.8 | -6.5
O=C(O)C1C2C=CC3(CN(Cc4ccco4)C(=O)C13)O2 (stereo not given) | -1.6 | 111.5 | -1.4 | 0.9 | 97.8*[fluorescence artefact?] | 6.4
Cc1cccc(C)c1NC(=O)CCCSc1nnc(-c2ccco2)o1 | -2.0 | 108.9 | 1.2 | -3.4 | 7.9 | 2.2
SMILES | MRP1 act | ERa SRC1 pot | ERb coact inh | Smad3 inh | ERa SRC1 inh | MRP resist rev
COc1ccc(-c2cc3nnc(-c4ccccc4)nc3s2)cc1 | -1.4 | 129.4 | 66.4*[fluorescence artefact?] | 3.9 | 62.9*[fluorescence artefact?] | -8.9
O=C(O)c1ccncc1.O=C(O)c1ccncc1.[NH2-].[NH2-].[Pt] | x | x | x | 11.5 | x | x
COc1ccc(CC(=O)Nc2ccc(-c3noc(-c4cccc(OC)c4)n3)cc2)cc1 | -3.5 | 287.4*[fluorescence artefact?] | 49.6 | -17.2 | 37.6 | -5.0
CC1CCc2nc(NC(=O)CN3CCN(Cc4ccc5c(c4)OCO5)CC3)sc2C1 (stereo not given) | -2.0 | 107.3 | -5.8 | -1.9 | -6.8 | 0.2
O=C(Cn1c(=O)oc2cc(S(=O)(=O)N3CCCCCC3)ccc21)NC1CCCCCCC1 | -5.3 | 201.7* | 24.5 | -4.6 | 36.0 | 1.4
O=c1/c(=C/c2ccccn2)sc2nc3ccccc3n12 | -5.7 | 68.1 | 47.3 | 19.3 | 90.3*[fluorescence artefact?] | 4.6
NC[C@@H](O)CSCc1ccc(Cl)cc1 | x | x | x | 1.3 | x | x
O=C1c2cccc3cccc(c23)C(=O)N1CCN1CCN(CC(O)COc2ccccc2)CC1 (stereo not given) | 5.0* | x | x | x | x | x
CC(=O)Nc1ccccc1-c1nnc(SCc2ccccc2Cl)[nH]c1=O | 0.1 | 88.0 | 4.1 | -3.7 | 0.7 | 5.9
COc1cc(C)c(S(=O)(=O)NCc2ccc3c(c2)OCO3)cc1C | -1.7 | 78.8 | 0.1 | 9.5 | 66.4* | 17.2
CCCCN1CC(O)=C(c2nc(-c3ccc(Cl)cc3)cs2)C1=N | -1.3 | 255.7*[fluorescence artefact?] | 37.8 | -43.4 | 63.6*[fluorescence artefact?] | 12.3
Cc1ccccc1Nc1nc(CSc2nnc(-c3ccoc3C)n2C)cs1 | -0.5 | 92.3 | 7.4 | 1.2 | 0.1 | 7.1
CC(=O)Oc1c(/C=C(\C#N)C(N)=O)[nH]c2ccccc12 | -1.0 | x | x | x | x | x
O=S(=O)(c1cccc(-c2nc3ccccc3s2)c1)N1CCOCC1 | -2.0 | 100.3 | 68.5* | 15.4 | -1.2 | 12.2
COC(=O)c1cnn(-c2cc(Oc3ccccc3)ncn2)c1N | 5.7* | x | x | x | x | x
CCCCc1ccc(NS(=O)(=O)c2cccs2)cc1 | -1.6 | 86.7 | 12.2 | 4.6 | -2.6 | -1.6
O=C(COC(=O)c1cc(-c2cccs2)nc2ccccc12)NCc1ccco1 | -0.3 | 108.5 | 37.1 | 6.3 | 65.2*[fluorescence artefact?] | 19.1
Cc1cccc(N2CCN(C(=O)Cc3ccc(-n4c(=O)[nH]c5ccsc5c4=O)cc3)CC2)c1C | 3.3 | x | x | x | x | x
Cc1ccc(S(=O)(=O)OC2CCN(C)CC2)cc1 | x | x | x | 14.0 | x | x
Cc1ccc(-n2[nH]c(C)c(/C=N/n3c(C)nc4ccccc4c3=O)c2=O)cc1 | -2.6 | 110.8 | 85.1* | -1.6 | -1.3 | -15.2
Cc1nn(Cc2ccccc2)c(C)c1NC(=O)c1cccs1 | 0.2 | x | x | x | x | x
Cn1c2ccccc2c2cc(C(=O)OCC(=O)N3CC(=O)Nc4ccccc43)sc21 | -0.7 | 670.2*[fluorescence artefact?] | 17.4 | 13.5 | -1.1 | 1.8
Cc1cc2ccc(OC(=O)c3ccc(N=C(N)N)cc3)cc2oc1=O | x | x | x | 11.8 | x | x
C[C@]1(O)CC[C@H]2[C@H]3CC=C4N5CCN=C5CC[C@@]4(C)[C@@H]3CC[C@@]21C | x | x | x | -10.2 | x | x
Cc1cc(N2CCC(C)CC2)nc2cccc(O)c12 | -3.9 | 550.2*[fluorescence artefact?] | -3.1 | 1.0 | -11.4 | -16.2
SMILES | MRP1 act | ERa SRC1 pot | ERb coact inh | Smad3 inh | ERa SRC1 inh | MRP resist rev
COc1ccc(C2=NO[C@@H]3[C@@H]4C[C@@H]([C@H]5C(=O)N(C)C(=O)[C@@H]45)[C@H]23)cc1 | -2.3 | x | x | x | x | x
COc1ccc(CCNC(=O)CSc2ncnc3c2oc2ccccc23)cc1OC | -0.5 | 122.7 | 0.4 | 3.4 | -3.1 | 8.3
CCOc1ccccc1CNC(=O)c1cc2oc3ccccc3c2n1CC | 7.6* | 103.5 | 0.1 | -0.7 | -0.1 | 11.9
CC1(C)C(=O)Nc2ccccc2N1C(=O)COc1ncnc2c(Cl)cc(Cl)cc12 | -3.4 | 92.9 | -2.8 | -6.2 | -5.6 | -13.4
COc1ccccc1CNC(=O)c1c(O)c2cc(OC)c(OC)cc2[nH]c1=O | -1.7 | 80.5 | 28.4 | 17.2 | 57.5*[fluorescence artefact?] | -15.3
O=[N+]([O-])c1cc(-c2nnc(Nc3ccccc3)c3ccccc23)ccc1N1CCOCC1 | 0.6 | x | x | x | x | x
Cc1cccc(-n2nnnc2SCC(=O)c2cc(C)n(Cc3ccco3)c2C)c1 | 0.8 | 49.3 | 46.8 | -7.9 | 88.7*[fluorescence artefact?] | -16.3
CCCc1cc(=O)oc2cc(OCC(=O)OC)cc(OCC(=O)OC)c12 | -1.4 | 622.0*[fluorescence artefact?] | 21.6 | 2.0 | -4.1 | 11.4
Fc1cccc(Cl)c1/C=N/Nc1c(Cl)cncc1Cl | -0.9 | x | x | x | x | x

Screens deposited in PubChem BioAssay by several laboratories.
